Assay outcomes (PubChem)
rCAG binder = binds r(CAG) RNA repeats. r(CAG) RNA repeat, TO-PRO-1 dye displacement fluorescence. inhibition, % at 3 µM. 1.3% of 370,000 active. AID 651821;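 active = inhibition above the plate cutoff, the mean of all test compounds on that plate plus 3 SD, cut at about 35% in these data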;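 note: 0% = DMSO alone and 100% = 100 µM mitoxantrone as full dye displacement; higher means more dye released from RNA so lower well fluorescence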
MsrA act = activators of bovine methionine sulfoxide reductase A | purified bovine MsrA, absorbance read-out | activation, % at 10.6 µM | 0.3% of 360,000 active | AID 602163; in the data active = activation above about 7.5%;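 note: 0% = vehicle and 100% = reference activator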
sPLA2-III inh = Inhibits HGIII-sPLA2 liposome hydrolysis, primary screen. Q9NZ20. QFRET BODIPY PC-A2 liposome hydrolysis, fluorescence. inhibition, % at 12.2 µM. 0.56% of 370,000 active;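 active = inhibition above mean plus 3 SD of compounds lying within the high and low control bounds, cut at about 19% in these data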;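 note: 0% = median of test compound wells and 100% = no enzyme DMSO wells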
Target sequence (Q9NZ20 whole entry, looked up): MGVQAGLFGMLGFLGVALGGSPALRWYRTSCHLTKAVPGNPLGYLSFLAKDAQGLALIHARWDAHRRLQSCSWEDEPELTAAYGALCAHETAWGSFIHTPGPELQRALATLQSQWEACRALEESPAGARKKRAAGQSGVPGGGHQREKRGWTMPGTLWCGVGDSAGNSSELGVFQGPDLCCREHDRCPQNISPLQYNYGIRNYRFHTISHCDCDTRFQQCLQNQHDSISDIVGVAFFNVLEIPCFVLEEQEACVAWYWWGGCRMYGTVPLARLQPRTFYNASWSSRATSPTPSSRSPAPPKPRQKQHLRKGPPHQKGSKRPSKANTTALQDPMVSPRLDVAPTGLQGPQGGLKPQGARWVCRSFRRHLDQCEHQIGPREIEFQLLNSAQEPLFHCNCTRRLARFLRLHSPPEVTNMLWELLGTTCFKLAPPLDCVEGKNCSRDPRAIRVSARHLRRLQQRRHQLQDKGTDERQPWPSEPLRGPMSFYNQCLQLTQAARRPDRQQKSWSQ
MsrA inhibitor = inhibits bovine methionine sulfoxide reductase A; purified bovine MsrA, absorbance read-out; inhibition, % at 15.5 µM; 0.75% of 360,000 active; AID 651718; in the data active = inhibition above about 4.5%;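 note: 0% = vehicle wells with enzyme and 100% = reference inhibitor wells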
MsrA activ conf = confirmation of bovine methionine sulfoxide reductase A activators | shares compounds with MsrA act | purified bovine MsrA, absorbance read-out | activation, % at 10.6 µM | 12% of 1,000 active | AID 602270; in the data active = activation above about 4%;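 note: enzyme coupled to thioredoxin and thioredoxin reductase with NADPH; 0% = vehicle wells and 100% = reference activator wells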
Active calls of the source: *; . = no result given. Only some compounds are listed: those with a hit (about 2.8% of all), similar ones and a draw of the others.

SMILES	rCAG binder	MsrA act	sPLA2-III inh	MsrA inhibitor	MsrA activ conf
CC(C)Oc1ccc(CCC(=O)NNC(=S)Nc2ccccc2)cc1	0	0	17	0	.
CCOC(=O)/C(C#N)=C/Nc1cc(OC)ccc1OC	-3	-2	3	3	.
CCOC(=O)c1cnc(Nc2nc3ccccc3o2)nc1CSc1nnc(C)s1	2	15*	0	1	1
CNc1nc(-c2c(C)[nH]c3ccc(OC)cc23)cs1	15	-14	-1	-1	.
Cc1ccc(S(=O)(=O)N(Cc2cccnc2)Cc2cc3ccccc3[nH]c2=O)cc1	0	-1	-3	1	.
CCCCn1c(-c2csc3c2CCCC3)n[nH]c1=S	3	.	19	1	.
Cc1cccc(NC(=O)CSc2nnc(-c3ccco3)o2)c1C	-1	1	-1	0	.
Cc1cccc(NC(=O)CN2C(=O)N/C(=C\c3cccn3-c3cccc(C(=O)O)c3)C2=O)c1	33	-9	-18	3	.
CN(CCCC(=O)Nc1ccncc1)S(=O)(=O)c1ccc(Cl)cc1	3	7.9*	0	-1	2
CC(C)N(Cc1ccccc1)C(=O)COC(=O)c1ccc2ncsc2c1	6	-2	0	-1	.
COc1cc(NC(=O)c2cccs2)c(C(=O)OCC(=O)NC(=O)NCc2ccccc2)cc1OC	4	7.9*	0	2	-3
O=C1c2ccccc2S(=O)(=O)c2cc(C(=O)N(c3ccccn3)c3ccccn3)ccc21	2	8.0*	7	-1	3
Cc1cccc(NC(=O)c2ccccc2NC(=O)c2ccccc2)n1	-1	18*	-12	1	1
Cc1nnc(NC(=O)c2nc(S(=O)(=O)Cc3ccccc3)ncc2Cl)s1	4	11*	4	-1	1
CCN(CC)S(=O)(=O)c1cccc(-c2n[nH]c(=S)n2C(C)COC)c1 (configuration not stated)	1	-2	13	2	.
Cc1nn(CCC(=O)NNC(=S)Nc2cccc(Cl)c2)c(C)c1[N+](=O)[O-]	14	11*	15	0	0
CCCC(=O)Nc1nnc(Cc2ccccc2)s1	0	-3	-1	0	.
C#CCNC(=O)C1=C[C@@H](c2ccc3c(c2)OCO3)C[C@@H](OCc2ccc(CO)cc2)O1	2	8.5*	-3	0	1
Cc1ccc(S(=O)(=O)c2c(N)n(Cc3ccco3)c3nc4ccccc4nc23)cc1	11	-2	-38	1	.
C[C@H]1c2cccc(O)c2C(O)=C2C(=O)[C@]3(O)C(O)=C(C(N)=O)C(=O)[C@@H](N(C)C)C3[C@@H](O)C21 (some centres not stated)	9	-5	4	1	.
CN(C)c1nc(-c2ccccn2)nnc1-c1ccccc1	1	-1	3	1	.
CCOC(=O)c1nn(-c2ccc(C)cc2)c(=O)cc1OCC(=O)Nc1cc(C)ccc1OC	0	-4	1	-1	.
Cc1ccc(C)c(NS(=O)(=O)c2cc(C(=O)N3CCc4ccccc4C3)ccc2Cl)c1	2	8.2*	-17	0	-2
O=C(Nc1ccc(F)cc1)N1CCN(c2nc3ccccc3s2)CC1	0	8.0*	0	0	1
O=C1CN(C(=O)c2ccc(Br)o2)C(c2ccccc2)c2cc(F)ccc2N1 (configuration not stated)	4	12*	3	0	-3
SMILES	rCAG binder	MsrA act	sPLA2-III inh	MsrA inhibitor	MsrA activ conf
Cc1cc2nc(-c3ccc(=O)[nH]c3)n(C)c2cc1C	4	0	-9	1	.
CCOC(=O)Cn1c(=O)c2c(nc3n2CCCCN3c2ccc(OCC)cc2)n(C)c1=O	-6	8.0*	-1	2	-1
CCCn1c(=O)c2ccccc2n2c(SCC(=O)Nc3cc(C)on3)nnc12	1	-2	1	1	.
CCN(CC)CCCN1CC(=O)N2[C@@H](Cc3c([nH]c4ccccc34)C2(C)C)C1=O	-4	-2	16	1	.
Cc1c(Cl)cccc1-c1ccc(CNCc2ccccn2)o1	-8	7.7*	7	1	-1
CC(=O)Nc1ccc(NC(=S)NC(=O)c2cc3ccccc3o2)cc1	7	-6	11	2	.
Cc1ccc([C@H]2C(C(=O)O)=CC[C@@H](c3cccc(Cl)c3)N2S(=O)(=O)c2ccc(C)cc2)cc1	19	1	-9	-1	.
CCN(CC)c1ccc(SS(=O)(=O)O)cc1	4	-1	5	3	.
Cc1cc(C)cc(NC(=S)N2CCCC2)c1	-2	12*	8	1	-3
